Results on seven compounds are retold here after PubChem BioAssay.

Where “and” joins values, the source holds several entries; their conditions need not be identical. Equal entries are not always repeated. Calls of active or inactive are those of the source.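 Rule for the calls, unless noted: active = thallium flux through the channel raised or lowered by more than 3 SD from vehicle-only wells, actives on both sides; inactive = the rest.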

Assay [1] is described as follows: P. berghei load reduction in hepatocytes – cell-based, HepG2, luciferase luminescence, HepG2 viability, primary screen (AID 624349; in the data active = parasite load remaining mostly below about 12%, no sharp cut-off; inactive = mostly above about 10%;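 note: 100% = mean of DMSO negative control wells on the same plate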). Particulars: P. berghei liver stage in HepG2, luciferase luminescence, concentration not given here; parasite load remaining: stronger effect = lower value; viability: measured here: HepG2 viability without parasites.
The nature of assay [2]: signal quenchers or enhancers, Cy5 substrate/SSB – biochemical, NIH Clinical Collection, E. coli SSB, artefact control for HCV NS3 helicase inhibitor project (AID 743268; call rule not given here). Particulars: Cy5-oligo bound E. coli SSB, fluorescence interference.
Assay [3] relates to Hepatitis C virus NS3 helicase. Kind of assay: blockers of NS3h binding to DNA – biochemical, fluorescence polarization, NIH Clinical Collection, primary screen (AID 743270; call rule not given here). Particulars: NS3 helicase binding to Cy5-dT15 DNA, stronger effect = higher value, concentration not given here.
Assay [4] has as its target Single-stranded DNA-binding protein (Escherichia coli (strain K12)) (UniProt P0AGE0). The assay is described as follows: SSB-ssDNA binding inhibitors – biochemical, fluorescence polarization, NIH Clinical Collection, counter-screen for HCV NS3 helicase inhibitor project (AID 743271; in the data active = inhibition above about 28%). The settings on record: E. coli SSB-DNA binding, stronger effect = higher value, concentration not given here.

Assay [5] is described as follows: compounds distorting NS3 helicase fluorescence signal – biochemical, NIH Clinical Collection, artefact control for HCV NS3 helicase inhibitor project (AID 743272; call rule not given here;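 note: HCV NS3 helicase with a Cy5 labelled single stranded DNA probe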). Particulars: fluorescence interference counterscreen, HCV NS3 helicase assay; stronger effect = lower value.
The nature of assay [6]: modulation of C. elegans fzo-1 (AID 1259413; call rule not given here;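 note: fzo-1 mutant C. elegans worms in liquid wells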). Particulars: C. elegans fzo-1 modulator screen, mean read-out; stronger effect = higher value.
Assay [7] is described as follows: viability loss with induced miR-34 in A549 – imaging, A549 dox-inducible miR-34, nuclei and caspase counts, primary screen (AID 1347080;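 active = compounds whose cell count with miR-34 switched on is under 0.7 times the count with it off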). The settings on record: A549 miR-34 inducible, Hoechst nuclei count, 48 h.
A further assay concerns F380Y. The assay is described as follows: BK channel mutant inhibitors and activators – cell-based, U2OS BacMam, thallium flux, beta subunits, selectivity assay, profiling panel (AID 1259406).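 Note: initial slope of Thallos dye fluorescence rise after thallium is added; log ratio against the mean of 0.3% DMSO vehicle wells on the same plate.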 The settings on record: U2OS BacMam BK variants, at 30 µM.
The subject of the next assay is F380Y/beta1. The assay is described as above. The settings on record: U2OS BacMam BK variants, at 30 µM.
In another assay the test system is F380Y/beta2Delta. The assay is described as above. Particulars: U2OS BacMam BK variants, at 30 µM.
A further assay concerns F380Y/beta4. The description is as above. The settings on record: U2OS BacMam BK variants, at 30 µM.
Assay [8] concerns the target Calcium-activated potassium channel subunit alpha-1 (Homo sapiens) + Leucine-rich repeat-containing protein 26 (Homo sapiens) (UniProt Q12791+Q2I0M4). The description is as above. Particulars: U2OS BacMam BK variants, F380Y/Slo1WT/gamma1, at 30 µM.
In another assay the test system is R275C. The assay is described as above. The settings on record: U2OS BacMam BK variants, at 30 µM.
A further assay relates to R275C/beta1. The assay is described as above. Particulars: U2OS BacMam BK variants, at 30 µM.
The next assay has as its system R275C/beta2Delta. The description is as above. Particulars: U2OS BacMam BK variants, at 30 µM.
Another assay has as its system R275C/beta4. The assay is described as above. The settings on record: U2OS BacMam BK variants, at 30 µM.
A further assay concerns R275C/Slo1WT/beta2. Described as above. The settings on record: U2OS BacMam BK variants, at 30 µM.
Assay [9] is described as follows: MELAS cybrid and Rieske KO viability enhancers – cell-based, MELAS cybrids, Rieske KO mouse fibroblasts, CellTiter-Glo, primary screen (AID 1508586;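 active = mean z-score across replicates of 1.96 or higher in either the MELAS or the Rieske mutant cell line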;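 note: z relative to plate mean and SD of compound and empty wells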). Particulars: low glucose.
Where [10] appears, read: stronger effect = lower value, cell number ratio, induced over uninduced.
[11] abbreviates: measured here: relative caspase fold change +Dox/-Dox.
Setting [12] is: measured here: total cells with miR-34 induction, stronger effect = lower value.
Where [13] appears, read: measured here: total cells without miR-34 induction.
The mark [14] stands for this setting: MELAS cybrid survival, CellTiter-Glo 48 h, stronger effect = higher value.
Setting [15] is: Rieske KO mouse fibroblast survival, CellTiter-Glo 72 h.

Chain of Calcium-activated potassium channel subunit alpha-1 (Homo sapiens) + Leucine-rich repeat-containing protein 26 (Homo sapiens) (Q2I0M4 whole entry, looked up, one chain of several): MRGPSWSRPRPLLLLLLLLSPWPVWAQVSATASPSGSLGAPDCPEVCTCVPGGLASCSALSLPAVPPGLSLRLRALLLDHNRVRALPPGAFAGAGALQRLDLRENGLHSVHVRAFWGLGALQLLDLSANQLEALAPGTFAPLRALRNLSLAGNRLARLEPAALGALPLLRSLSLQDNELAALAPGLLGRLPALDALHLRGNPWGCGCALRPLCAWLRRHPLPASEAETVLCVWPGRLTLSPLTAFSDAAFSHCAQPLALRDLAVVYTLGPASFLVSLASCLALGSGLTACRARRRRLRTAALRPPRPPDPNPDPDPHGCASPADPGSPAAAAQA

Take `CN(C)C1C(=O)C(C(N)=O)=C(O)C2(O)C(=O)C3=C(O)c4c(O)ccc(Cl)c4C(O)C3CC12` (stereo unspecified): the parasite load remaining in assay [1] was 84.6% (inactive). In assay [1], the viability was found to be 103%. For the same compound, the values for the fluorescence ratio in [2] and in [5] were 1.05 (inactive) and 0.84 (inactive), respectively. Moreover, the inhibition in assay [3] was -11.4% (inactive); in [4] it was -1.24% (inactive). Moreover, the mean signal in [6] is 261 (inactive). Besides, the fold change was 0.964 (inactive) in [7] (setting [10]) and 1.22 in assay [7] (setting [11]). Besides, the values for the cell count in assay [7] (setting [12]) and in [7] (setting [13]) were 5440 and 5650, respectively. Also, the log fold change Tl+ flux in the assay on F380Y was -0.0288 (inactive); in the assay with F380Y/beta1 it was -0.00371 (inactive); with F380Y/beta2Delta, -0.0136 (inactive); in the assay on F380Y/beta4, 0.00837 (inactive); in assay [8] it was 0.0307 (inactive); in the assay on R275C, -0.0571 (inactive). The log fold change Tl+ flux with R275C/beta1 is -0.0108 (inactive); with R275C/beta2Delta, -0.203 (active); with R275C/beta4 it was -0.101 (inactive); in the assay on R275C/Slo1WT/beta2, -0.0217 (inactive).

As for `O=C1C(c2c(O)[nH]c3ccccc23)=Nc2ccccc21`, the parasite load remaining in assay [1] is 27.8% (inactive). For the same compound, the viability in assay [1] came to 67.8%. Moreover, the fluorescence ratio in assay [2] was 1.08 (inactive); in assay [5], 1.13 (inactive). For the same compound, the inhibition in assay [3] is 26.5% (active); in assay [4], 18.4% (inactive). Further, the mean signal in assay [6] is 275 (inactive). Further, the fold change is 0.964 (inactive) and 0.92 (inactive) and 0.909 (inactive) in assay [7] (setting [10]); 1.03 and 0.816 and 0.7 in assay [7] (setting [11]). Further, the cell count is 8910 and 4890 and 7650 in assay [7] (setting [12]); 9240 and 5320 and 8410 in assay [7] (setting [13]). In addition, the figures for the z-score in assay [9] (setting [14]) and in assay [9] (setting [15]) were -0.237 (inactive) and -0.638, respectively. Besides, the log fold change Tl+ flux with F380Y was 0.00735 (inactive); with F380Y/beta1, 0.00413 (inactive); in the assay with F380Y/beta2Delta, -0.012 (inactive); in the assay with F380Y/beta4, 0.0357 (inactive); in assay [8], -0.019 (inactive); in the assay on R275C it was 0.0422 (inactive). Also, the log fold change Tl+ flux was 0.013 (inactive) in the assay on R275C/beta1, -0.00188 (inactive) in the assay with R275C/beta2Delta, 0.0134 (inactive) in the assay with R275C/beta4 and 0.0591 (inactive) in the assay with R275C/Slo1WT/beta2.

Turning to `NC(=O)c1ncn(C2OC(CO)C(O)C2O)n1` (stereo unspecified), in assay [1], the parasite load remaining was 36.7% (inactive). The viability in [1] was 151%. Further, the figures for the fluorescence ratio in assay [2] and in assay [5] were 1.01 (inactive) and 1.05 (inactive), respectively. In addition, the inhibition was 1.36% (inactive) in assay [3] and 5.62% (inactive) in assay [4]. For the same compound, in assay [6], the mean signal was 278 (inactive). Also, the fold change is 0.987 (inactive) and 0.921 (inactive) in [7] (setting [10]); 1.64 and 0.871 in [7] (setting [11]). In addition, the cell count in assay [7] (setting [12]) was 9950 and 8880; in assay [7] (setting [13]), 10100 and 9640. Moreover, the z-score is -0.322 (inactive) in assay [9] (setting [14]) and 0.486 in assay [9] (setting [15]). The log fold change Tl+ flux was -0.0109 (inactive) with F380Y; -0.00666 (inactive) in the assay with F380Y/beta1; -0.00987 (inactive) in the assay with F380Y/beta2Delta; 0.00318 (inactive) with F380Y/beta4; -0.0406 (inactive) in assay [8]; 0.0183 (inactive) with R275C. Also, the log fold change Tl+ flux was -0.000638 (inactive) in the assay with R275C/beta1, -0.0258 (inactive) with R275C/beta2Delta, -0.0315 (inactive) in the assay on R275C/beta4 and 0.0198 (inactive) in the assay with R275C/Slo1WT/beta2.

Take `CCOC(=O)[C@@H](CCc1ccccc1)N[C@@H](C)C(=O)N1CCC[C@H]1C(=O)O`: in assay [1], the parasite load remaining is 41.4% (inactive). Further, in assay [1], the viability is 126%. In addition, the fluorescence ratio in assay [2] is 1.05 (inactive); in assay [5], 1 (inactive). Further, the results for the inhibition in assay [3] and in assay [4] were -10.4% (inactive) and -0.48% (inactive), respectively. In assay [6], the mean signal was 237 (inactive). For the same compound, the fold change in [7] (setting [10]) was 0.958 (inactive); in assay [7] (setting [11]), 0.517. The values for the cell count in assay [7] (setting [12]) and in [7] (setting [13]) were 11000 and 11500, respectively. Also, the log fold change Tl+ flux was 0.0242 (inactive) in the assay with F380Y; 0.0697 (inactive) in the assay on F380Y/beta1; 0.00383 (inactive) in the assay on F380Y/beta2Delta; 0.0422 (inactive) in the assay with F380Y/beta4; 0.023 (inactive) in assay [8]; 0.0223 (inactive) in the assay with R275C. Besides, the log fold change Tl+ flux is -0.00857 (inactive) with R275C/beta1, -0.00135 (inactive) in the assay on R275C/beta2Delta, -0.0226 (inactive) in the assay with R275C/beta4 and -0.0503 (inactive) with R275C/Slo1WT/beta2.

`O=C(O)C[C@H](O)C[C@H](O)/C=C/c1c(C2CC2)nc2ccccc2c1-c1ccc(F)cc1`: the parasite load remaining in assay [1] was 177% (inactive). Moreover, the viability in [1] came out at 60.8%. The fluorescence ratio was 0.98 (inactive) in assay [2] and 0.96 (inactive) in assay [5]. Also, the inhibition in assay [3] is -2.84% (inactive); in [4], -1.18% (inactive). For the same compound, in assay [6], the mean signal was 212 (inactive). Also, the fold change was 1.25 (inactive) in [7] (setting [10]) and 0.319 in assay [7] (setting [11]). Further, the cell count in [7] (setting [12]) stood at 1740; in assay [7] (setting [13]), 1390. In addition, the log fold change Tl+ flux is -0.03 (inactive) with F380Y; 0.292 (active) in the assay on F380Y/beta1; 0.0555 (inactive) with F380Y/beta2Delta; 0.0888 (inactive) in the assay on F380Y/beta4; 0.113 (active) in [8]; 0.0026 (inactive) in the assay on R275C. Besides, the log fold change Tl+ flux was 0.226 (active) in the assay on R275C/beta1, 0.114 (active) with R275C/beta2Delta, 0.107 (active) with R275C/beta4 and 0.12 (active) in the assay on R275C/Slo1WT/beta2.

As to `CC(=O)OCC(=O)C12OC3(CCCC3)OC1CC1C3CCC4=CC(=O)C=CC4(C)C3(F)C(O)CC12C` (stereo unspecified), the parasite load remaining in [1] was 72.8% (inactive). In addition, the viability in [1] was found to be 95.1%. Also, the fluorescence ratio in [2] is 1.06 (inactive); in assay [5], 0.98 (inactive). The inhibition is -5% (inactive) in assay [3] and 0.29% (inactive) in [4]. In [6], the mean signal is 242 (inactive). In addition, the figures for the fold change in assay [7] (setting [10]) and in assay [7] (setting [11]) were 0.97 (inactive) and 1.12, respectively. The cell count in [7] (setting [12]) was 5910; in [7] (setting [13]), 6100. Besides, the log fold change Tl+ flux is 0.16 (active) in the assay with F380Y; -0.0293 (inactive) with F380Y/beta1; 0.0485 (inactive) in the assay on F380Y/beta2Delta; -0.0119 (inactive) with F380Y/beta4; 0.0537 (inactive) in assay [8]; -0.00403 (inactive) in the assay on R275C. The log fold change Tl+ flux in the assay on R275C/beta1 was 0.0957 (inactive); in the assay with R275C/beta2Delta, 0.0763 (inactive); with R275C/beta4, 0.0347 (inactive); with R275C/Slo1WT/beta2, 0.084 (inactive).

For `CC(N)(Cc1ccc(O)c(O)c1)C(=O)O` (stereo unspecified), in [1], the parasite load remaining was 67.7% (inactive). Further, the viability in [1] was determined as 87.8%. The fluorescence ratio was 0.1 (active) in assay [2] and 0.96 (inactive) in assay [5]. For the same compound, the inhibition in assay [3] was -3.18% (inactive); in assay [4] it was -0.48% (inactive). Besides, in [6], the mean signal was 264 (inactive). The fold change was 1.03 (inactive) and 1.02 (inactive) in [7] (setting [10]); 0.522 and 3.64 in assay [7] (setting [11]). Also, the cell count is 9990 and 9950 in [7] (setting [12]); 9680 and 9750 in [7] (setting [13]). For the same compound, the log fold change Tl+ flux in the assay on F380Y was -0.0268 (inactive); in the assay with F380Y/beta1 it was -0.0706 (inactive); with F380Y/beta2Delta it was -0.0381 (inactive); with F380Y/beta4 it was -0.00847 (inactive); in assay [8] it was -0.0181 (inactive); in the assay with R275C, -0.0316 (inactive). Also, the log fold change Tl+ flux is -0.0727 (inactive) in the assay on R275C/beta1, -0.00349 (inactive) with R275C/beta2Delta, -0.0805 (inactive) in the assay on R275C/beta4 and -0.125 (active) in the assay on R275C/Slo1WT/beta2.
